Source: paper PMC5700166

biological target: T1, GST-Nv-NF-kB (Ser allele) (Nematostella vectensis, UniProt A7UNT2 2-411); test: protein-binding microarray (PBM); PBM: ~300 nM protein, 6 mM HEPES pH 7.8, 80 mM KCl, 0.5 mM EDTA, 0.5 mM EGTA, 6% glycerol, 35 ng/ul poly-dIdC, 1% milk, 1 h, room temperature; Ap Aiptasia and Nv Nematostella (sea anemones) / Co Capsaspora / Aq Amphimedon (sponge) / Dm Drosophila / Hu human; RHD is the Rel homology domain; high values mean tight binding; conditions: dsDNA, one strand shown
T1 sequence: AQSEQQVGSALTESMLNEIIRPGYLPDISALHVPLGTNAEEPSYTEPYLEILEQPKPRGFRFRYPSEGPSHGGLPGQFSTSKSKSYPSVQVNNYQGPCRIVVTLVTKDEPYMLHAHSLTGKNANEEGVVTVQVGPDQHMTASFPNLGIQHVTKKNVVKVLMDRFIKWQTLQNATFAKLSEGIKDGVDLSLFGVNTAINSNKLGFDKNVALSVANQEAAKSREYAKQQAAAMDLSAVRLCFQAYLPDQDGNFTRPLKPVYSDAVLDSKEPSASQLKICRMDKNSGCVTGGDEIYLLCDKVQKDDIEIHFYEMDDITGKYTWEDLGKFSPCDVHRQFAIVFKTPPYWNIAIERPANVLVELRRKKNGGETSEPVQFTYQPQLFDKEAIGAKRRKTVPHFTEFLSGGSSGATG

Sequence | binding signal [z-score]
CCGATTAACATCACAGCCCCCCCTGATGTTAATCGGGTCTTGATTCGCTTGACGCTGCTG | 3.62
CCGATTAACATCAGGAGATCCCCTGATGTTAATCGGGTCTTGATTCGCTTGACGCTGCTG | 6.55
CCGATTAACATCAAGGGGGGGGATGATGTTAATCGGGTCTTGATTCGCTTGACGCTGCTG | 5.62
CCGATTAACATCATACCCCCCCATGATGTTAATCGGGTCTTGATTCGCTTGACGCTGCTG | 3.11
CCGATTAACATCAAAATAGCCCCTGATGTTAATCGGGTCTTGATTCGCTTGACGCTGCTG | 5.05
CCGATTAACATCAGGGGATATACTGATGTTAATCGGGTCTTGATTCGCTTGACGCTGCTG | 5.69
CCGATTAACATCAGAATACCCCCTGATGTTAATCGGGTCTTGATTCGCTTGACGCTGCTG | 6.16
CCGATTAACATCATTTCCGGAAATGATGTTAATCGGGTCTTGATTCGCTTGACGCTGCTG | 1.02
CCGATTAACATCAACTCCCCCCATGATGTTAATCGGGTCTTGATTCGCTTGACGCTGCTG | 4.05
CCGATTAACATCAGGATGTCCCCTGATGTTAATCGGGTCTTGATTCGCTTGACGCTGCTG | 4.5
CCGATTAACATCAAAGCACCCCCTGATGTTAATCGGGTCTTGATTCGCTTGACGCTGCTG | 4.9
CCGATTAACATCATACTTCCCCATGATGTTAATCGGGTCTTGATTCGCTTGACGCTGCTG | 6.52
CCGATTAACATCAGGGCTCCCCCTGATGTTAATCGGGTCTTGATTCGCTTGACGCTGCTG | 5.09
CCGATTAACATCAAAAAACCCCATGATGTTAATCGGGTCTTGATTCGCTTGACGCTGCTG | 6.05
CCGATTAACATCACATACCTACCTGATGTTAATCGGGTCTTGATTCGCTTGACGCTGCTG | 1.21
CCGATTAACATCACTAATCCCCCTGATGTTAATCGGGTCTTGATTCGCTTGACGCTGCTG | 6.57
CCGATTAACATCATAAAAAAAAATGATGTTAATCGGGTCTTGATTCGCTTGACGCTGCTG | 1.09
CCGATTAACATCAGGAGACCCCCTGATGTTAATCGGGTCTTGATTCGCTTGACGCTGCTG | 2.64
CCGATTAACATCAGAAACCCCCATGATGTTAATCGGGTCTTGATTCGCTTGACGCTGCTG | 6.17
CCGATTAACATCATGGTACTTGTTGATGTTAATCGGGTCTTGATTCGCTTGACGCTGCTG | 1.85

Sequence | binding signal [z-score]
CCGATTAACATCAGGGGGAACAATGATGTTAATCGGGTCTTGATTCGCTTGACGCTGCTG | 6.27
CCGATTAACATCAGATTTACCGCTGATGTTAATCGGGTCTTGATTCGCTTGACGCTGCTG | 1.31
CCGATTAACATCAAACCCCCCCTTGATGTTAATCGGGTCTTGATTCGCTTGACGCTGCTG | 4.97
CCGATTAACATCAGTACCGCGAATGATGTTAATCGGGTCTTGATTCGCTTGACGCTGCTG | 1.29
CCGATTAACATCAAGGGGGGTTATGATGTTAATCGGGTCTTGATTCGCTTGACGCTGCTG | 5.24
CCGATTAACATCAGGGGGGGAACTGATGTTAATCGGGTCTTGATTCGCTTGACGCTGCTG | 6.12
CCGATTAACATCAGGGAAACTTATGATGTTAATCGGGTCTTGATTCGCTTGACGCTGCTG | 6.07
CCGATTAACATCAGGGCACCCCCTGATGTTAATCGGGTCTTGATTCGCTTGACGCTGCTG | 3.83
CCGATTAACATCACGAAAACCCCTGATGTTAATCGGGTCTTGATTCGCTTGACGCTGCTG | 5.71
CCGATTAACATCAAAAGCCCCCTTGATGTTAATCGGGTCTTGATTCGCTTGACGCTGCTG | 5.65
CCGATTAACATCAGAAAGTTCCCTGATGTTAATCGGGTCTTGATTCGCTTGACGCTGCTG | 3.65
CCGATTAACATCAGGGGGAGGGATGATGTTAATCGGGTCTTGATTCGCTTGACGCTGCTG | 4.98
CCGATTAACATCAGGGGACGTTATGATGTTAATCGGGTCTTGATTCGCTTGACGCTGCTG | 4.91
CCGATTAACATCAAGGGGGGGAATGATGTTAATCGGGTCTTGATTCGCTTGACGCTGCTG | 6
CCGATTAACATCACCAAACCCCCTGATGTTAATCGGGTCTTGATTCGCTTGACGCTGCTG | 6.38
CCGATTAACATCACCCCGCCCCCTGATGTTAATCGGGTCTTGATTCGCTTGACGCTGCTG | 3.65
CCGATTAACATCACATTGGGAAATGATGTTAATCGGGTCTTGATTCGCTTGACGCTGCTG | 1.58
CCGATTAACATCAACTCCCCCCCTGATGTTAATCGGGTCTTGATTCGCTTGACGCTGCTG | 4.48
CCGATTAACATCAAATGTGGGAATGATGTTAATCGGGTCTTGATTCGCTTGACGCTGCTG | 1.31
